The nature of experiment [1]: ATG_E_Box_CIS: Attagene CIS-FACTORIAL HepG2 Assay for human Enhancer Box (E-box) (AID 2282936). The settings on record: HepG2 E-box cis-reporter transcription, actives raise or lower the signal. The procedure, abridged:
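DMSO served as negative control and baseline for bidirectional fitting. Human hepatoma HepG2 cells, transiently transfected with cis-reporter constructs, were dosed 24 h; reporter mRNA read by RT-PCR and capillary electrophoresis.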

Experiment [2] can be described thus: ATG_M_61_CIS: Attagene CIS-FACTORIAL HepG2 Assay for M61 Transcription Factor (Internal Marker) (AID 2282937). The settings on record: HepG2 Attagene CIS-FACTORIAL M61 internal marker reporter; actives raise or lower the signal. The procedure, abridged: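 HepG2 cells transiently transfected with multiplexed cis-promoter reporter units reporting endogenous transcription factor activity, measured 24 h after dosing. Reporter mRNA quantified by RT-PCR and capillary electrophoresis; bidirectional fit against DMSO baseline.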

Experiment [3] can be described thus: ATG_EGR_CIS: Attagene CIS-FACTORIAL HepG2 Assay for human Early Growth Response 1 (EGR1) (AID 2282938). The following applies: HepG2 Attagene CIS-FACTORIAL EGR reporter mRNA; actives raise or lower the signal. The procedure, abridged: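 HepG2 cells transiently transfected with cis-element-driven multiplexed reporter units, dosed for 24 h. EGR1-element reporter mRNA quantified by RT-PCR, 6-FAM labelling, HpaI digestion and capillary electrophoresis; bidirectional fit versus DMSO.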

Experiment [4] in a line: ATG_M_19_CIS: Attagene CIS-FACTORIAL HepG2 Assay for M19 Transcription Factor (Internal Marker) (AID 2282939). The settings on record: HepG2 Attagene CIS-FACTORIAL M19 internal marker reporter; actives raise or lower the signal. The procedure, abridged: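 Following a 24 h exposure, RNA from transfected HepG2 cells was reverse-transcribed, PCR-amplified with reporter-specific primers, end-labelled with 6-FAM and HpaI-digested before capillary separation. Values represent gain or loss versus DMSO.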

Experiment [5] can be described thus: ATG_ERE_CIS: Attagene CIS-FACTORIAL HepG2 Assay for Estrogen Response Element (ERE) (AID 2282940). The following applies: HepG2 ERE cis-reporter, Attagene RNA transcript; actives raise or lower the signal. The procedure, abridged: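 HepG2, transient cis-reporter units, 24 h exposure. RNA isolated, oligo(dT) RT, reporter-specific PCR, FAM extension, HpaI cut, CE detection. Gain/loss-of-signal vs DMSO.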

Experiment [6] in a line: ATG_Ets_CIS: Attagene CIS-FACTORIAL HepG2 Assay for human Erythroblast Transformation Specific (ETS) (AID 2282941). The settings on record: HepG2 ETS cis-reporter transcription, actives raise or lower the signal. In a few lines: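 HepG2 cells transfected with multiple cis-regulated reporter units measuring endogenous ETS-driven transcription, 24 h after dosing. Reporter mRNA quantified by RT-PCR with capillary electrophoresis; bidirectional fit relative to DMSO.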

Experiment [7] addresses Hepatocyte nuclear factor 3-beta (Homo sapiens) (UniProt Q9Y261). The experiment is described as follows: ATG_FoxA2_CIS: Attagene CIS-FACTORIAL HepG2 Assay for human Forkhead box A2 (FOXA2) (AID 2282942). The settings on record: HepG2 cis-reporter transcription factor activity, 24 h; actives raise or lower the signal. The procedure, abridged:
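HepG2 transiently transfected with a multiplexed cis-promoter reporter library read endogenous FOXA2 activity. After 24 h compound exposure, reporter mRNA was quantified by RT-PCR, HpaI digestion and capillary electrophoresis. Bidirectional fit against DMSO.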

Experiment [8] can be described thus: ATG_FoxO_CIS: Attagene CIS-FACTORIAL HepG2 Assay for human Forkhead box O (FoxO) (AID 2282943). The following applies: HepG2 Attagene cis-reporter, FoxO element, mRNA; actives raise or lower the signal. In a few lines: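 Endogenous transcription factor activity read from multiplexed cis-promoter reporter transcripts in transiently transfected HepG2, 24 h after dosing. Reporter RNA measured via RT-PCR plus capillary electrophoresis of FAM-labeled products; gain or loss relative to DMSO.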

Experiment [9] can be described thus: ATG_GATA_CIS: Attagene CIS-FACTORIAL HepG2 Assay for human GATA Binding Protein (AID 2282944). The following applies: HepG2 GATA cis-element reporter, Attagene multiplex mRNA; actives raise or lower the signal. In a few lines:
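DMSO serves as negative control and baseline for bidirectional fitting of reporter mRNA changes. HepG2 cells bearing transiently transfected cis-promoter reporters were exposed 24 h; transcripts detected via RT-PCR and capillary electrophoresis.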

Experiment [10] can be described thus: ATG_GLI_CIS: Attagene CIS-FACTORIAL HepG2 Assay for human Zinc Finger Protein GLI1 (AID 2282945). The settings on record: HepG2, Attagene cis-factorial reporter mRNA, GLI element; actives raise or lower the signal. In a few lines: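 Bidirectional curve fits relative to DMSO, using reporter mRNA levels from RT-PCR plus capillary electrophoresis. Cells were HepG2 transiently carrying cis-regulated reporter constructs, harvested 24 h after dosing.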

Experiment [11] addresses Bile acid receptor (Homo sapiens) (UniProt Q96RI1). Briefly: ATG_IR1_CIS: Attagene CIS-FACTORIAL HepG2 Assay for human Nuclear Receptor Subfamily 1 Group H Member 4 (NR1H4), IR1 submotif (AID 2282946). The settings on record: IR1 reporter transcription, actives raise or lower the signal. The procedure, abridged:
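Cells (human HepG2) carry transiently transfected cis-promoter reporter transcription units. Compounds are incubated 24 h, total RNA is reverse-transcribed and amplified, and labelled fragments are resolved by capillary electrophoresis. Curves use DMSO as baseline.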

Experiment [12] can be described thus: ATG_GRE_CIS: Attagene CIS-FACTORIAL HepG2 Assay for human Glucocorticoid Response Elements (GRE) (AID 2282947). The following applies: HepG2 GRE cis-reporter, Attagene multiplex mRNA; actives raise or lower the signal. In a few lines: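 Assay uses human hepatoma HepG2 cells transfected with cis-promoter reporter units, exposed 24 h. mRNA from reporters detected by RT-PCR plus capillary electrophoresis; DMSO serves as negative control and baseline.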

Experiment [13] is described as follows: ATG_ISRE_CIS: Attagene CIS-FACTORIAL HepG2 Assay for human Interferon Regulatory Factor 1 (IRF1) binding to an Interferon-Stimulated Response Element (ISRE) (AID 2282948). The settings on record: HepG2 ISRE cis-reporter (Attagene), mRNA transcription readout; actives raise or lower the signal. In a few lines: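 Transiently transfected HepG2 cells carrying cis-element reporter units, dosed 24 hours. Reporter mRNA quantified by RT-PCR, fluorescent primer extension, HpaI digestion and capillary electrophoresis. Bidirectional fitting relative to DMSO.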

Experiment [14] is described as follows: ATG_M_32_CIS: Attagene CIS-FACTORIAL HepG2 Assay for M32 Transcription Factor (Internal Marker) (AID 2282949).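 Further: background control marker of the multiplexed CIS panel rather than a real target.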 The settings on record: HepG2 Attagene cis-factorial M32 reporter, mRNA; actives raise or lower the signal. The procedure, abridged: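 Following 24 h chemical exposure of HepG2 cells transiently expressing cis-promoter reporter constructs, reporter transcript levels were determined by RT-PCR with fluorescent labelling and capillary electrophoresis, then fitted bidirectionally against DMSO.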

Experiment [15] is described as follows: ATG_M_06_CIS: Attagene CIS-FACTORIAL HepG2 Assay for M06 Transcription Factor (Internal Marker) (AID 2282950). The settings on record: HepG2 Attagene CIS-FACTORIAL M06 internal marker reporter; actives raise or lower the signal. In a few lines:
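Fluorescence-labelled RT-PCR products from cis-promoter reporter units, cut with HpaI and resolved by capillary electrophoresis, give the signal. Cells are human HepG2, dosed for 24 h. Serves as background control, fitted relative to DMSO.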

Experiment [16] has as its target Hypoxia-inducible factor 1-alpha (Homo sapiens) (UniProt Q16665). The experiment is described as follows: ATG_HIF1a_CIS: Attagene CIS-FACTORIAL HepG2 Assay for human Hypoxia Inducible Factor 1 (HIF1A) (AID 2282951). The following applies: HepG2 Attagene cis-factorial HIF1a reporter transcription; actives raise or lower the signal. The procedure, abridged:
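HepG2 cells transiently transfected with multiple cis-regulated reporter transcription units measure endogenous transcription factor activity. After 24 h exposure, reporter mRNA is quantified by RT-PCR with 6-FAM labelling, HpaI digestion and capillary electrophoresis. Bidirectional fitting against DMSO.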

Experiment [17] concerns the target Hepatocyte nuclear factor 6 (Homo sapiens) (UniProt Q9UBC0). The experiment is described as follows: ATG_HNF6_CIS: Attagene CIS-FACTORIAL HepG2 Assay for human Hepatocyte Nuclear Factor 6 (HNF6) (AID 2282952). The settings on record: HepG2 Attagene cis-factorial HNF6 reporter transcription; actives raise or lower the signal. In a few lines:
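HepG2 cells transiently transfected with cis-element-driven multiple reporter transcription units, dosed 24 h; reporter mRNA quantified by RT-PCR, FAM primer extension, HpaI digestion and capillary electrophoresis; bidirectional fit versus DMSO baseline.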

Experiment [18] can be described thus: ATG_MRE_CIS: Attagene CIS-FACTORIAL HepG2 Assay for human Metal Responsive Element (MRE) (AID 2282954). The following applies: HepG2 MRE cis-reporter transcription, Attagene multiplex; actives raise or lower the signal. The procedure, abridged:
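After a 24 h chemical exposure, transiently transfected HepG2 cells yield RNA whose reporter sequences are amplified, FAM-labelled and sized by capillary electrophoresis. Curves are fitted bidirectionally relative to DMSO.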

Experiment [19] in a line: ATG_PBREM_CIS: Attagene CIS-FACTORIAL HepG2 Assay for human Phenobarbital-responsive Enhancer Module (PBREM) (AID 2282955). The settings on record: HepG2 PBREM cis-reporter, Attagene multiplexed transcription; actives raise or lower the signal. The procedure, abridged:
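HepG2 cells transiently transfected with multiple cis-regulated reporter units measure endogenous transcription factor activity; 24 h compound exposure. Reporter mRNA quantified by RT-PCR, fluorescent labelling, HpaI digestion and capillary electrophoresis; bidirectional fit versus DMSO.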

The target in experiment [20] is Heat shock factor protein 1 (Homo sapiens) (UniProt Q00613). The experiment is described as follows: ATG_HSE_CIS: Attagene CIS-FACTORIAL HepG2 Assay for human Heat Shock Transcription Factor 1 (HSE) (AID 2282953). The settings on record: HepG2 HSE cis-reporter, Attagene RNA transcription; actives raise or lower the signal. The procedure, abridged: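 After a 24 h incubation with test chemical, transfected HepG2 cells were harvested for RNA; reporter transcripts were measured by RT-PCR and capillary electrophoresis. Values reflect gain or loss of signal relative to DMSO.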
Chain of Heat shock factor protein 1 (Homo sapiens) (Q00613 whole entry, looked up): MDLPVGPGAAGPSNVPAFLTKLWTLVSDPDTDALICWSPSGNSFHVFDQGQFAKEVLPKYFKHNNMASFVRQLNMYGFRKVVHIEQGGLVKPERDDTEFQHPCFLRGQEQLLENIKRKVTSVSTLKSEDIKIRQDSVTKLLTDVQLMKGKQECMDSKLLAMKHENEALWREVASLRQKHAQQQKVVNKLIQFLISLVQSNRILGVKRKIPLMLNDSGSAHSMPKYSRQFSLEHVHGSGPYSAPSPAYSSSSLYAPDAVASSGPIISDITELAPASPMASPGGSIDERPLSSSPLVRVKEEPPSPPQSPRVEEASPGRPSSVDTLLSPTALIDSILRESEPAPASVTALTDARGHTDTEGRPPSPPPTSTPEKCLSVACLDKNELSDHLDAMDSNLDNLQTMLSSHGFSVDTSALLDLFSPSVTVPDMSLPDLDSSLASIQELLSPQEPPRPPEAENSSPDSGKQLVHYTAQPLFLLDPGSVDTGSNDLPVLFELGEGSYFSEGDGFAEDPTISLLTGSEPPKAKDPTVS

Molecules are shown by their SMILES. Activity calls are given as the source filed them. How the source made its calls: active means hit-call score of the fitted dose curve at least 0.9, where 1 is the maximum; inactive means score below 0.9.

Chain of Hypoxia-inducible factor 1-alpha (Homo sapiens) (Q16665 whole entry, looked up): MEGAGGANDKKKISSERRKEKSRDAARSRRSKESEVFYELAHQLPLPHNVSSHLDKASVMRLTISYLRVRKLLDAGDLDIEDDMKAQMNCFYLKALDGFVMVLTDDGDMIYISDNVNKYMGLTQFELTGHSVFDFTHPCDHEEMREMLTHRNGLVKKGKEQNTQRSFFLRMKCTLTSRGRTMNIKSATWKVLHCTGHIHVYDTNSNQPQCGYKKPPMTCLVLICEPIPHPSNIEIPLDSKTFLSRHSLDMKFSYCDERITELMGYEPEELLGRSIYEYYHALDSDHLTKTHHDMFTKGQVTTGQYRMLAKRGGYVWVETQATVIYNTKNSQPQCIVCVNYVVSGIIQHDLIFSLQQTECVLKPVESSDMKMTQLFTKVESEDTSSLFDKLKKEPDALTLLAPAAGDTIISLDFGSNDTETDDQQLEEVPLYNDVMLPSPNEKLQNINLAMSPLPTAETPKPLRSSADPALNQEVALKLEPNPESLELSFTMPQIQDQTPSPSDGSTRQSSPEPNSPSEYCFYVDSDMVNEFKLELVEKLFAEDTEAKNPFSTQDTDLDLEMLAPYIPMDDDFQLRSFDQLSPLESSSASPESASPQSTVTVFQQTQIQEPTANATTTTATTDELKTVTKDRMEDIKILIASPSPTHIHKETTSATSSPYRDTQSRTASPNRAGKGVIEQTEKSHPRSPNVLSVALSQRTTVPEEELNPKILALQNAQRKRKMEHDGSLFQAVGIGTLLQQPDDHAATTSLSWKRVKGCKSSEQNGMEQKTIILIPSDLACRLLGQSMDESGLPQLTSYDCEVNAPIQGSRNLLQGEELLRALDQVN
Chain of Bile acid receptor (Homo sapiens) (Q96RI1 whole entry, looked up, the tested form may be a part): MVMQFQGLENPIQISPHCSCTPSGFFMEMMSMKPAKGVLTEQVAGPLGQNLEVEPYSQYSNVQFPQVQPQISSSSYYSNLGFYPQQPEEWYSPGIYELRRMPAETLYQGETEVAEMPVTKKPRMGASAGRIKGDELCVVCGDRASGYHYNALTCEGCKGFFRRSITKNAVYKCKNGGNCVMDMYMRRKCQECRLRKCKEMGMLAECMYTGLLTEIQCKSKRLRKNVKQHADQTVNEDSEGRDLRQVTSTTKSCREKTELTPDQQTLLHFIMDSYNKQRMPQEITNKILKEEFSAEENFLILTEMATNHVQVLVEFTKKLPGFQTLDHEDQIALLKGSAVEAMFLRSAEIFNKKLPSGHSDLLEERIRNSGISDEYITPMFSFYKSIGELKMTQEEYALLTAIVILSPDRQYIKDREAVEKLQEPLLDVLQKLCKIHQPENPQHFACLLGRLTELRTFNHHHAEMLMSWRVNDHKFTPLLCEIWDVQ
Chain of Hepatocyte nuclear factor 6 (Homo sapiens) (Q9UBC0 whole entry, looked up): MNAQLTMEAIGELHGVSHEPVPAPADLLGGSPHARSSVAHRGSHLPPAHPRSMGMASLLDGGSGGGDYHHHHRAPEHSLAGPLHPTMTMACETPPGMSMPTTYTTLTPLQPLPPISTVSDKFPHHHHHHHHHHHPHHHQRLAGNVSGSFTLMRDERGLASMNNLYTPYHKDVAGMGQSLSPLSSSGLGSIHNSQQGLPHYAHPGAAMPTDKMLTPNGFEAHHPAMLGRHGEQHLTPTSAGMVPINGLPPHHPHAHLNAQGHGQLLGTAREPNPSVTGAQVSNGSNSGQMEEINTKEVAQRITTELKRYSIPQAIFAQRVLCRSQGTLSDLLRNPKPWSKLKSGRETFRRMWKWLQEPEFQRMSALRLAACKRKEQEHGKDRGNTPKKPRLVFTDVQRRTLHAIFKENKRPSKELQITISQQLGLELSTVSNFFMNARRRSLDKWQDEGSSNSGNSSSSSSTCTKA
Chain of Hepatocyte nuclear factor 3-beta (Homo sapiens) (Q9Y261 whole entry, looked up): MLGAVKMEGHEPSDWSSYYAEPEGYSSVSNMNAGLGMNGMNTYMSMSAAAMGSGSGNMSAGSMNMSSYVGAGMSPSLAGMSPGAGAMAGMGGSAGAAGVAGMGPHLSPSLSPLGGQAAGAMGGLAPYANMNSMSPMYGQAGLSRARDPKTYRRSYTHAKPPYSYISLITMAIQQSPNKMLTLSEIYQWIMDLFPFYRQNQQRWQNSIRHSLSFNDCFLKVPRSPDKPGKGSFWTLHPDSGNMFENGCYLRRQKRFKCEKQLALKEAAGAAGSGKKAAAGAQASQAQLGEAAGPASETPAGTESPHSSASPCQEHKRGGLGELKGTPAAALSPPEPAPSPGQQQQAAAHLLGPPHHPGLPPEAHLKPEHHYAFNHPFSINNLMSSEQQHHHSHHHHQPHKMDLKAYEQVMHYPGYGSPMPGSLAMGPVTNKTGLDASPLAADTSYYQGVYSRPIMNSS

Consider `CC(C)(C)c1ccc(-c2ccc(C(C)(C)C)cc2)cc1`, for which the result in experiment [1], in experiment [2], in experiment [3], in [4], in experiment [5] and in [6] was inactive. Also, the result in experiment [7], in [8], in [9], in experiment [10], in [11] and in [12] was inactive. In addition, the outcome in experiment [13], in experiment [14], in [15], in [16], in [17] and in experiment [18] was inactive. In experiment [19], the result was inactive.
For the compound `CCCCCc1ccc(Cl)cc1`, the outcome in experiment [1], in [2], in experiment [3], in experiment [4], in experiment [5] and in [6] was inactive. Further, the compound was called inactive in experiment [7], in experiment [8], in [9], in [10], in [11] and in experiment [12]. Further, the compound was classed as inactive in experiment [13], in experiment [14], in [15], in [16], in experiment [17] and in [18].
Broadly, the AC50 is the concentration at which the activity in the assay is half-maximal. Consider `CCCCCCCC[N+](C)(CCCCCCCC)CCCCCCCC`, for which the result in [1], in experiment [2], in experiment [3], in [4], in experiment [5] and in experiment [6] was inactive. In addition, the result in [7], in experiment [8], in experiment [9], in experiment [10], in [11] and in experiment [12] was inactive. Moreover, the result in experiment [13], in [14], in experiment [17], in experiment [20] and in experiment [19] was inactive. Moreover, the results for the AC50 in experiment [16] and in [18] were 0.000753 µM (active) and 2.15 µM (active), respectively.
On to `CCCCCCCCc1ccc(Nc2ccc(CCCCCCCC)cc2)cc1`, for which the result in experiment [1], in experiment [2], in experiment [3], in [4], in experiment [5] and in experiment [6] was inactive. Moreover, the call in experiment [7], in [8], in experiment [9], in [10], in [11] and in experiment [12] was inactive. Further, the outcome in experiment [13], in [14], in experiment [15], in [16], in experiment [17] and in experiment [20] was inactive. Also, the compound was called inactive in experiment [18] and in [19].

These data come from PubChem BioAssay (EPA / NIEHS).
